Drawing on PubChem BioAssay (NCI), this text covers growth for 40 compounds.

About 83,000 compounds went through this panel and 20% of them were active in at least one assay; those are over-represented in the sample as a whole.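 Interpretation: 100, growth as untreated; towards 0, rising growth inhibition; 0, no net growth; 0 to -100, cell death. Compounds scoring below 10 were considered active.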 The source made the active and inactive calls.

The assay concerns HOP-92 NSCLC. Put plainly: NCI-60 one-dose screen, 48 h (100 = growth as untreated, 0 = no growth, -100 = all killed). To be noted: 10 µM unless noted. The protocol: Growth inhibition of the HOP-92 human Non-Small Cell Lung tumor cell line is measured as a screen for anti-cancer activity. Cells are grown in 96 well plates and exposed to the test compound for 48 hours. Compounds are tested at a single concentration, which is 10^-5 M for most compounds. The reported endpoint is percent growth (GI% or GIPRCNT), where numbers from 0 - 100% represent growth inhibition, and numbers from -100% - 0 represent cell death. For example, a value of 40 represents 60% growth inhibition. A value of 0 means no net growth occurred over the course of the experiment. A value of -40 indicates 40% of cells at the beginning of the experiment died by the end of the experiment. A value of -100 means all cells are dead at the end of the experiment.
NCI-60 Human Tumor Cell Lines Screen was performed using the standard one-dose NCI protocol, which is described in more detail at https://dtp.cancer.gov/discovery_development/nci-60/default.htm.
Compounds with GIPRCNT values below 10 were considered active. Activity score was based on GIPRCNT using the following formula: […]
Score is 0 for GIPRCNT values of 100 or above, 50 for GIPRCNT values of 0, and 100 for GIPRCNT values of -100.
For `Cc1ccc2[nH]c(-c3ccc(S(C)(=O)=O)cc3)c(/C=N/N=C(N)N)c2c1`, the growth was 59.9% (inactive). Then `CN(C)c1ccc(/C=C2/C=C(c3ccccc3)OC2=O)cc1`, with 98.2% (inactive); and `CNC(=O)c1cc(Oc2ccc3nc(NC(=O)Nc4ccc(Cl)c(Cl)c4)sc3c2)ccn1`, with 64.4% (inactive). Then `COC(=O)c1ccc2c(c1)c1c(C)c3ccncc3c(C)c1n2C`, with 18.7% (inactive). `CCOC(=O)c1c(NC(=O)c2ccc(C(C)(C)C)cc2)sc2cc(O)ccc12`: the growth is 96.8% (inactive). On to `O=C(Nc1nc(C(=O)N2CCN(C(c3ccccc3)c3ccccc3)CC2)cs1)c1ccc(NC2CCCCC2)c([N+](=O)[O-])c1`, for which the growth was 63.7% (inactive).

Regarding `N#C/C(=C\c1ccc(-c2ccc(Cl)cc2)o1)c1ccc(Cl)cc1`, the growth was 5.34% (active). With `O=S(=O)(c1ccccc1)N1CCCN(c2nc(-c3ccccc3)nc3nc(-c4ccccc4)oc23)CC1`, the growth was 105% (inactive). Consider `FC(F)(F)c1[nH]ncc1-c1nc2c(N3CCCCC3)cc3[nH]ncc3c2c2c1CCCC2`, for which the growth was -10.2% (active).

For the compound `O=C(CN1CCN(c2cc3c(cc2F)c(=O)c(C(=O)O)cn3C2CC2)CC1)N/N=C/c1ccncc1`, the growth was 94.1% (inactive).

For `C=CCOC(=O)C1=C(C)NC(=O)NC1c1c(Cl)n(C)c2ccccc12` (stereo not given), the growth is 55.3% (inactive). For the compound `N#CCC1=NC(c2cccs2)=Nc2ccccc2S1`, the growth is 71.7% (inactive). Then `CCNC(=O)Oc1ccc(/C(=C(/C)Cc2ccc(OC)cc2)c2ccc(OCCN3CCCCCC3)cc2)cc1`, with 40.8% (inactive); and `Cc1ccc(C)c(-n2c(-c3ccc(Br)cc3)csc2=NC(=O)c2ccccc2F)c1`, with 67.6% (inactive).

Take `Cn1cc(-c2nn3cc(-c4ccccc4)nc3s2)c2ccccc21`: the growth is 71.9% (inactive). Regarding `COCCCOc1cc(C[C@@H](C[C@H](N)[C@@H](O)C[C@H](C(=O)NCC(C)(C)C(N)=O)C(C)C)C(C)C)ccc1OC`, the growth was 84.5% (inactive). For the compound `O=C(/C=C/C12c3ccccc3C(c3ccccc31)C1C(=O)NC(=O)C12)c1ccccn1` (stereo not given), the growth was -12.4% (active). In the case of `CC/C=C1/C(=O)C=C[C@@H]1C/C=C\CCCC(=O)OC` it was 91.3% (inactive); in that of `COc1ccc(/C=C/C(=O)c2cc3c(N)c(C(=O)Nc4ccc(OC)cc4)sc3nc2C)cc1`, 97.7% (inactive); in that of `O=C1OCC2=C1C(c1cccc(F)c1)c1cc3c(cc1N2CCO)OCO3` (stereo not given), 34.6% (inactive).

Turning to `CC(=O)N(Cc1ccccc1)c1nc2ccc(O)c(CN(C)C)c2s1`, the growth was 37.6% (inactive). For `Cc1ccc(O)c(NC(=O)c2ccc(CNc3ccnc(C(F)(F)F)c3)cc2)c1`, the growth was 92.1% (inactive). Then `CC[C@H](CC[C@@H](C)[C@H]1CC[C@H]2[C@@H]3CC[C@@H]4CC(=O)/C(=C\c5ccncc5)C[C@]4(C)[C@H]3CC[C@]12C)C(C)C`, with 91.5% (inactive); and `C=CC(=O)N1CCN(c2ccc3cccc(NC(=O)c4cnc(C)cn4)c3n2)CC1`, with 42.7% (inactive).

For `COC(c1ccc2ccccc2c1)C(C)C(F)F` (stereo not given), the growth was 107% (inactive).

`CC(/C=C1\SC(=S)N(CC(=O)NC(Cc2c[nH]c3ccccc23)C(=O)O)C1=O)=C\c1ccccc1` (stereo not given): the growth was 106% (inactive). Then `O=c1[nH]cnc2c1C(c1ccc(Br)cc1)c1sc3c(F)cccc3c1O2` (stereo not given), with 49.2% (inactive).

With `N#Cc1nc(-c2ccc(F)cc2)oc1S(=O)(=O)N1CCN(c2ccc(F)cc2)CC1`, the growth was 123% (inactive). For the compound `COC(=O)C1=C(C)NC(C)=C(C(=O)OCC(C)C)C1c1ccccc1[N+](=O)[O-]` (stereo not given), the growth is 47.3% (inactive).

As to `O=[N+]([O-])/C(=C\c1ccco1)c1ccccc1Cl`, the growth was 33.2% (inactive).

Turning to `C=CC1(C)C(O[Si](C)(C)C(C)(C)C)CC2C3OC(=O)NC31c1cccc3c1[C@H](C(=O)N3C)C2(C)C` (stereo not given in full), the growth is 29.4% (inactive).

Consider `C=C1C(=O)O[C@H]2[C@H]1CC/C(COC(=O)c1cc3cc(F)ccc3[nH]1)=C\CC[C@@]1(C)O[C@@H]21`, for which the growth was -84.9% (active).

With `COC(=O)c1c2c(c(C)[n+]([O-])c1C)C(=O)C=CC2=O`, the growth was 45.8% (inactive). Consider `CN1CCN(CCOc2ccc(-c3cnc4c(-c5ccc(C(F)(F)F)cc5)cnn4c3)cc2)CC1`, for which the growth was 40.4% (inactive).

For `C=CC(C)(O)CC/C=C(\CO)C(=O)OC1C(C)OC(O[C@](C)(C=C)CC/C=C(\CO)C(=O)O[C@H]2C[C@@]3(C(=O)OC4OC(CO)C(O)C(O)C4OC4OC(C)C(OC5OC(CO)C(O)C5O)C(OC5OC(CO)C(O)C(O)C5O)C4O)C(CC2(C)C)C2=CCC4[C@@]5(C)CC[C@H](OC6OC(COC7OC(C)C(O)C(O)C7OC7OCC(O)C(O)C7O)C(O)C(O)C6NC(C)=O)C(C)(C)C5CC[C@@]4(C)[C@]2(C)C[C@H]3O)C(O)C1O` (stereo not given in full), the growth was -46.2% (active). Then `O=C1Nc2ccccc2C2c3cccn3-c3ccccc3N12` (stereo not given), with 57.8% (inactive); and `O=C1/C(=C/c2ccc(C(F)(F)F)cc2)COc2ccc(O)c(O)c21`, with -13.7% (active); and `O=C(/C=C/C12c3ccccc3C(c3ccccc31)C1C(=O)NC(=O)C12)c1ccc(F)cc1` (stereo not given), with -30.9% (active). On to `O=C1NC(=O)c2c1c1c3ccccc3[nH]c1c1oc3ccc(F)cc3c21`, for which the growth was 70.1% (inactive). On to `CN(CCC#N)c1ccc(/C=C2\NC(=O)NC2=O)cc1`, for which the growth is 79.2% (inactive).
